Measured values taken from PubChem BioAssay (NCATS).
Inconclusive results are not listed. The source made the active and inactive calls. Unless noted, calls come from the whole dose curve; as a rule, active = well fitted curve in either direction with a large enough effect (not every such curve was filed as active); inconclusive = small, poorly fitted or top-dose-only effect, or another doubt; inactive = flat fitted curve, though single readings scatter.

Assays:
[1] = target: Lysosomal acid glucosylceramidase (Homo sapiens) (UniProt P04062); assay: Glucocerebrosidase-p2 (AID 348; in the data active = potency below about 10 µM; note: potency is the fitted concentration of half-maximal effect); details: purified GBA, blue fluorogenic substrate, 40 min
Sequence of Lysosomal acid glucosylceramidase (Homo sapiens) (P04062 whole entry, looked up): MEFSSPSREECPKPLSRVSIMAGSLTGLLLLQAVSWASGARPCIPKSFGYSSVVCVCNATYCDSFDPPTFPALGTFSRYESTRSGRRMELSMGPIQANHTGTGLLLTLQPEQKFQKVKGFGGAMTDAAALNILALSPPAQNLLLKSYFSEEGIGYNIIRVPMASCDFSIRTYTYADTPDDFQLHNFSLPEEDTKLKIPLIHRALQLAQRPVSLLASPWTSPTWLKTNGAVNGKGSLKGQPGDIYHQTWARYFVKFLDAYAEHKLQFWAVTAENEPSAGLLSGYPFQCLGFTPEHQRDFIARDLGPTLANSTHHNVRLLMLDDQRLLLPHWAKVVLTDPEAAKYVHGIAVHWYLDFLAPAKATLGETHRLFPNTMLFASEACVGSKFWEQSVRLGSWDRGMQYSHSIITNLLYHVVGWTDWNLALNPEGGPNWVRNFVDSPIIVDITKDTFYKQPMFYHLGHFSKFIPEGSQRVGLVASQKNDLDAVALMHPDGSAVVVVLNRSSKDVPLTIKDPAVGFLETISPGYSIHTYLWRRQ
Procedure, shortened: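 Compounds titrated from 0.6 nM upwards against 0.2 nM enzyme in pH 5.9 citric acid/KH2PO4, taurocholate, tween-20; blue fluorogenic substrate 80 uM, 40 min room temperature, stopped and read Ex 365/Em 440 for AC50.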

[2] = AP1 Signaling Pathway (AID 357); details: ME-180 AP-1-bla reporter, EGF-induced, beta-lactamase ratio, 5 h; at 7.69 µM (top of the series) unless noted;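 note: ME-180 reporter cells stimulated with EGF at its EC50 level; % is set by controls: 0 for no effect and ±100 for the full control effect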
Procedure, shortened: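 Modulation of EGF-driven AP-1 transcription was assessed with a beta-lactamase reporter in ME-180 cells. Compound and EC50 EGF were co-incubated 5 hours at 37 °C before 2.5-hour CCF4 loading at room temperature and dual-emission reading.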

[3] = Stat Signaling Pathway (AID 446); details: ME-180 SIE beta-lactamase reporter, IL-6 stimulated, 5 h; at 7.69 µM (top of the series) unless noted;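 note: ME-180 cervical cancer cells given 40 pM IL-6 alongside compound; SIE-controlled beta-lactamase reporter measured as 460/530 nm FRET emission ratio; % is set by controls: 0 for no effect and ±100 for the full control effect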
Procedure, shortened: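 Reporter line: ME-180 cervical carcinoma, SIE-beta-lactamase. Treatment: compound with 40 pM IL-6, 5 hrs, 37 C, in low-serum OPTI-MEM with 10 mM HEPES pH 7.3. Detection: 460/530 nm fluorescence.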

[4] = target: Glucocorticoid receptor (Homo sapiens) (UniProt P04150); assay: GR-EFC Redistribution (AID 451; calls by dose curve; note: potency is the fitted concentration of half-maximal effect); details: CHO-K1 GR-EFC translocation, beta-gal luminescence, 2 h
Sequence of Glucocorticoid receptor (Homo sapiens) (P04150 whole entry, looked up, the tested form may be a part): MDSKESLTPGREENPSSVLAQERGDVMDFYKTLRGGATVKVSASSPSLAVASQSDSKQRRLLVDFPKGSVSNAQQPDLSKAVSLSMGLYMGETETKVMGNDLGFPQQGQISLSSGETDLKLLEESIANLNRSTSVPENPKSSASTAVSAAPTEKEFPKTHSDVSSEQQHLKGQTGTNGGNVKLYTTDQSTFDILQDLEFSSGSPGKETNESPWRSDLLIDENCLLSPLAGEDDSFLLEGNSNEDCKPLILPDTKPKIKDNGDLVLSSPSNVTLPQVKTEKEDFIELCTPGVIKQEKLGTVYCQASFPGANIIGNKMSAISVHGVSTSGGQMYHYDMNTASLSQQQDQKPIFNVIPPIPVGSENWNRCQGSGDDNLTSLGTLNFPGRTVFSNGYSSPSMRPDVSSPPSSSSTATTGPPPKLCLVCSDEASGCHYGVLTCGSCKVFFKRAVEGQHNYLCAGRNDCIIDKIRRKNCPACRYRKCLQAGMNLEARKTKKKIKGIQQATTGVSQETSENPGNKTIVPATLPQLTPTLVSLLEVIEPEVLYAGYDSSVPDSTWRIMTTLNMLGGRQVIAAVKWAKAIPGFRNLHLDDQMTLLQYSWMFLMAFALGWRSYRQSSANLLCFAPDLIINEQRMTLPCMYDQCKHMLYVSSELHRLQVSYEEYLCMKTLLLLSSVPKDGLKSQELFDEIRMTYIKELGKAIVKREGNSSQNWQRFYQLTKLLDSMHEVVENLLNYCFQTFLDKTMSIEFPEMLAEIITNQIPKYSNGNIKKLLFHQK
Procedure, shortened: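 Translocation of GR-ED fusion to nuclear EA restores b-gal, read by luminescence after 1 h room-temperature detection. Engineered CHO-K1 biosensor cells, 1,000/well, exposed 2 h at 37 C to titrations up to 46 uM final.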

[5] = target: Mitogen-activated protein kinase 10 (Mus musculus) (UniProt Q61831); assay: JNK3 AlphaScreen Assay (AID 530); details: JNK3 lysate, c-Jun phosphorylation; series mostly up to 57.1 µM;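 note: kinase came from lysate of stimulated human HepG2 cells; signal reports phosphorylation of biotinylated GST-cJun 1-79 at Ser73 with 10 µM ATP; % is set by controls: 0 for no effect and ±100 for the full control effect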
Procedure, shortened: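 Room-temperature AlphaScreen kinase assay; pre-activated HepG2 lysate as JNK3 source, biotin-GST-cJun(1-79) substrate, 10 uM ATP, compound 15 min preincubation.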

[6] = target: 3',5'-cyclic-AMP phosphodiesterase 4B (Homo sapiens) (UniProt Q07343); assay: qHTS Assay for Inhibitors of PDE-IV (AID 607; active = well fitted activation curve with a large enough effect in the main read-out, with a control signal flat, not every such curve was filed as active; note: % of control where 0% means no effect); details: HEK293 ACTOne CNG channel cells, membrane potential fluorescence; series mostly up to 22.9 µM
Sequence of 3',5'-cyclic-AMP phosphodiesterase 4B (Homo sapiens) (Q07343 whole entry, looked up): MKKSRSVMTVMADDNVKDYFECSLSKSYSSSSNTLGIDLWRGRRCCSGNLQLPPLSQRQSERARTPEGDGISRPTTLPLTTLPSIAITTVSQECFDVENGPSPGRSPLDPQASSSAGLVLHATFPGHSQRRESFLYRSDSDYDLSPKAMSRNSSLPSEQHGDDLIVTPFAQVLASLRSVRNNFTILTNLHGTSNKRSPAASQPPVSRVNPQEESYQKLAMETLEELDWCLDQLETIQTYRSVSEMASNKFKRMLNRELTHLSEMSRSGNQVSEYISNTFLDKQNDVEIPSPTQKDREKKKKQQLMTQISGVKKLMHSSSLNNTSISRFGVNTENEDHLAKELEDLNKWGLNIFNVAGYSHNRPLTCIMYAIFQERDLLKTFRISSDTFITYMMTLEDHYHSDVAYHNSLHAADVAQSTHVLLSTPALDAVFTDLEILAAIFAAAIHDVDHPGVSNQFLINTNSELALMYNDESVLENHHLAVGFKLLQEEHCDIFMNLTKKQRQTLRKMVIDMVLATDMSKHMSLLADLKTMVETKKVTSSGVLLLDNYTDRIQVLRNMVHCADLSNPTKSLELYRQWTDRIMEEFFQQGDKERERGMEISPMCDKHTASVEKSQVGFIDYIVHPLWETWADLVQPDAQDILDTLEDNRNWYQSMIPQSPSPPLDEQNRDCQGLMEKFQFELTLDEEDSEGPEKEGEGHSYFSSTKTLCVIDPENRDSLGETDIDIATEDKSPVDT
Procedure, shortened: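 Cell-based read-out of cAMP via a modified cyclic nucleotide-gated channel and membrane potential dye (535/590 nm) in HEK293 cells expressing PDE4 endogenously. Compounds tested up to 22.9 uM final; 100 uM RO 20-1724 reference.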

[7] = qHTS Assay for Lipid Storage Modulators (AID 1519; calls by dose curve); details: Drosophila S3 cells, BODIPY lipid droplet/cell ratio, laser cytometry, cells loaded with oleic acid; for activity change, negative = inhibition: at 57.5 µM (top of the series)
Procedure, shortened: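 Cells seeded at 5,000 per well were treated with compounds over a concentration series and loaded with oleic acid (400 uM, as added). Lipid droplet fluorescence (488 nm excitation, 500-530 nm channel) was read by laser-scanning cytometry and normalized to 20 uM Triacsin C.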

[8] = Primary qHTS for small molecule stabilizers of the endoplasmic reticulum resident proteome: Secreted ER Calcium Modulated Protein (SERCaMP) assay (AID 1508630; active = well fitted curve in the direction sought with a large enough effect; an effect the other way counts as inactive or inconclusive; note: % is set by controls: 0 for no effect and ±100 for the full control effect); details: SH-SY5Y GLuc-SERCaMP (Gaussia luciferase released on ER calcium loss) secretion, thapsigargin, luminescence; series mostly up to 38.4 µM
Procedure, shortened: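 GLuc-SERCaMP-expressing SH-SY5Y cells, pretreated 16 h with compound, are challenged with thapsigargin to empty ER calcium stores; after 4 h, coelenterazine is added directly to the medium and luminescence is imaged.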

[9] = target: Glucocorticoid receptor (Homo sapiens) (UniProt P04150); assay: GR-GFP Redistribution (AID 450;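 active = compounds whose dose series gives a full or clear partial fitted curve of increased nuclear translocation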; note: potency is the fitted concentration of half-maximal effect); details: U2OS GR-GFP nuclear translocation, laser cytometry, 2 h
[10] = target: Cytochrome P450 3A4 (Homo sapiens) (UniProt P08684); assay: qHTS Assay for Inhibitors and Substrates of Cytochrome P450 3A4 (AID 884; active = well fitted curve in the direction sought with a large enough effect; an effect the other way counts as inactive or inconclusive; note: potency is the fitted concentration of half-maximal effect; nearly all actives have a fitted effect of over 50% in size); details: recombinant CYP3A4, Luciferin-PPXE luminescence; series mostly up to 57.1 µM
Sequence of Cytochrome P450 3A4 (Homo sapiens) (P08684 whole entry, looked up): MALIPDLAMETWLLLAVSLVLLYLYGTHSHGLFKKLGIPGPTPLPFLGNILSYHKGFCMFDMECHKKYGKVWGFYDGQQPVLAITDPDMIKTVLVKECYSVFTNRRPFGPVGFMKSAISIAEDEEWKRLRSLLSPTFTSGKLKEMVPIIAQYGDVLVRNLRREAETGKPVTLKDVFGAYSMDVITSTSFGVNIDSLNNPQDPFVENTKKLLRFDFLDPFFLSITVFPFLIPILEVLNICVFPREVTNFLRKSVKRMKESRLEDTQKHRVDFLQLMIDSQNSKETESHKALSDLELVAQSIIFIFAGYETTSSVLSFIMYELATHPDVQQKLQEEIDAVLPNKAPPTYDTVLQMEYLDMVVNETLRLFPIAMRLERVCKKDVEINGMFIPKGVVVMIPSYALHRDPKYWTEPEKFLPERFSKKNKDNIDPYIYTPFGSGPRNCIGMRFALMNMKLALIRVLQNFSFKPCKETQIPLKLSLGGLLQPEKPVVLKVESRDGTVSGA
Procedure, shortened: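 20 nM human CYP3A4 with 25 uM Luciferin-PPXE (at KM) in 200 mM KPO4, preincubated 10 min with compound; NADPH regeneration started a 60 min RT reaction. Luciferin detected by luminescence, normalized to 57 uM ketoconazole as full inhibition.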

[11] = target: Cytochrome P450 3A4 (Homo sapiens) (UniProt P08684); assay: qHTS Assay for Activators of Cytochrome P450 3A4 (AID 885; active = well fitted curve in the direction sought with a large enough effect; an effect the other way counts as inactive or inconclusive; note: nearly all actives have a fitted effect of over 65% in size); details: recombinant CYP3A4, Luciferin-PPXE luminescence, 60 min; series mostly up to 57.1 µM
Procedure, shortened: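 Signal was normalized against complete inhibition by 57 uM ketoconazole. The reaction used 20nM CYP3A4 with 25uM Luciferin-PPXE, 10-min compound preincubation and a 60-min NADPH-supported step at RT.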

[12] = Confirmation and Secondary Assay for Modulators of Hemoglobin Beta Chain Splicing at IVS2 705 locus (AID 930; active = well fitted curve in the direction sought with a large enough effect; an effect the other way counts as inactive or inconclusive;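 note: HeLa cells stably expressing the EGFP-705 splicing reporter; GFP fluorescence per well restored by corrected splicing of the IVS2-705 intron in EGFP; % of control where 0% means no effect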); details: HeLa EGFP-705 splicing reporter, GFP fluorescence, 48 h; series mostly up to 38.3 µM
Procedure, shortened: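 Assay measures total GFP intensity per well in HeLa EGFP-705 cells after 2 days with compound; mis-splicing normally truncates EGFP, so fluorescence indicates corrected splicing.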

[13] = target: Ubiquitin carboxyl-terminal hydrolase 1 (Homo sapiens) (UniProt O94782); assay: Inhibitors of USP1/UAF1: Pilot qHTS (AID 504865; active = well fitted curve in the direction sought with a large enough effect; an effect the other way counts as inactive or inconclusive;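 note: rhodamine fluorescence freed from ubiquitin-rhodamine substrate followed over time; top concentration of the series differs between compounds; % is set by controls: 0 for no effect and ±100 for the full control effect; nearly all actives have a fitted effect of over 35% in size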); details: purified USP1/UAF1, Ub-rhodamine cleavage fluorescence; series mostly up to 54.9 µM
Sequence of Ubiquitin carboxyl-terminal hydrolase 1 (Homo sapiens) (O94782 whole entry, looked up): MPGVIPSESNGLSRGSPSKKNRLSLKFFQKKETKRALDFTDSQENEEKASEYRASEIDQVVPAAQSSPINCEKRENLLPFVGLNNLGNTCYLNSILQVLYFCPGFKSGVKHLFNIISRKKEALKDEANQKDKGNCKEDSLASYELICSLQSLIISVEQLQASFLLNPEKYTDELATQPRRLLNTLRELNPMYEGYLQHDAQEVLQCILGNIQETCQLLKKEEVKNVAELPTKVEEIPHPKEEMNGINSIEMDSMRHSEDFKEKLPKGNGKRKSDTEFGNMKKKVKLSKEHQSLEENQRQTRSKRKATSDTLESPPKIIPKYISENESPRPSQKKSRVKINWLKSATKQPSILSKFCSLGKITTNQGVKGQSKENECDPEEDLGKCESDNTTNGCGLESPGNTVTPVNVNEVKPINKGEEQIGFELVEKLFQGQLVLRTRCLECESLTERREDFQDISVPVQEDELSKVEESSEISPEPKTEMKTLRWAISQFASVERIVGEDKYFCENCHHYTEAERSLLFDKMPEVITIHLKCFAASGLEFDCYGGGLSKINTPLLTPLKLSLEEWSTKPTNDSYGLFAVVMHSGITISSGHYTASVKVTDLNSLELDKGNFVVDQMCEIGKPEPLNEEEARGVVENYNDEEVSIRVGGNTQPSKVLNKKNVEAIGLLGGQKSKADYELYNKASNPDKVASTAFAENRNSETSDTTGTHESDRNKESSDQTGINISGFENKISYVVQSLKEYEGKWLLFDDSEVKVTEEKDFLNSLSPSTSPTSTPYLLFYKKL
Procedure, shortened: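 Deubiquitinase activity followed as kinetic rhodamine fluorescence release from 150 nM Ub-Rho. 1 nM USP1/UAF1 with compound, after 15 min room-temperature preincubation, in HEPES pH 7.8 buffer containing TCEP, EDTA, BSA and Tween-20.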

[14] = measured here: cell count channel max response
[15] = measured here: lipid channel max response

COCC(=O)N1CCC2(CCCN(C(c3ccccc3)c3ccccc3)C2)CC1
15.7%: max response [7, 14]
inactive: Potency [1] > 11.4 µM | activity change, negative = inhibition [2] -6.37% | activity, negative = inhibition [3] 16.7% | Potency [4] > 46 µM | Potency [5] | Potency [6] | activity change, negative = inhibition [7] -0.272% | outcome [8]
20.6%: max response [7, 15]

Cc1cnc(CNc2ncnc3ccc(-c4cccc(C#N)c4)cc23)cn1
active: Potency [10] 3.16 µM
8.37%: max response [7, 15]
inactive: Potency [1] > 11.4 µM | activity change, negative = inhibition [2] -21.7% | activity, negative = inhibition [3] -7.7% | Potency [9] > 46 µM | Potency [4] > 46 µM | Potency [5] | Potency [6] | Potency [11] | outcome [12] | activity change, negative = inhibition [7] 11.4% | Potency [13] | outcome [8]
-3.07%: max response [7, 14]

COc1ccccc1CN1CC2(CCN(C(=O)c3cccc(F)c3)CC2)C1
13.5%: max response [7, 15]
inactive: Potency [1] > 11.4 µM | activity change, negative = inhibition [2] -3.72% | activity, negative = inhibition [3] 0.108% | Potency [4] > 46 µM | Potency [5] | Potency [6] | activity change, negative = inhibition [7] 3.26% | outcome [8]
8.06%: max response [7, 14]

N#Cc1ccc(CN2CCCC3(CCN(C(=O)c4ccco4)CC3)C2)cc1
inactive: Potency [1] > 11.4 µM | activity change, negative = inhibition [2] -7.19% | activity, negative = inhibition [3] 4.81% | Potency [4] > 46 µM | Potency [5] | Potency [6] | activity change, negative = inhibition [7] -5.76% | outcome [8]
-5.31%: max response [7, 14]
-10.9%: max response [7, 15]

CN1CC[C@@]2(CCCN(S(=O)(=O)c3ccccc3)C2)C1
16.3%: max response [7, 15]
inactive: Potency [1] > 11.4 µM | activity change, negative = inhibition [2] -25.8% | activity, negative = inhibition [3] 3.36% | Potency [4] > 46 µM | Potency [5] | Potency [6] | activity change, negative = inhibition [7] 5.6% | outcome [8]
6.91%: max response [7, 14]

COc1ccccc1CN1CCCC2(CCN(C(=O)c3cccc(F)c3)CC2)C1
3.85%: max response [7, 14]
inactive: Potency [1] > 11.4 µM | activity change, negative = inhibition [2] -7.36% | activity, negative = inhibition [3] 1.24% | Potency [4] > 46 µM | Potency [5] | Potency [6] | activity change, negative = inhibition [7] 0.576% | outcome [8]
7.25%: max response [7, 15]

COCC(=O)N1CCC[C@@]2(CCN(c3ccncc3)C2)C1
-0.218%: max response [7, 14]
inactive: Potency [1] > 11.4 µM | activity change, negative = inhibition [2] -10.7% | activity, negative = inhibition [3] 5.19% | Potency [4] > 46 µM | Potency [5] | Potency [6] | activity change, negative = inhibition [7] 1.37% | outcome [8]
3.63%: max response [7, 15]

O=C(c1ccncc1)N1CCC2(CCCN(c3ccccn3)C2)CC1
10.2%: max response [7, 14]
19.9%: max response [7, 15]
inactive: Potency [1] > 11.4 µM | activity change, negative = inhibition [2] -11.7% | activity, negative = inhibition [3] 4.12% | Potency [4] > 46 µM | Potency [5] | Potency [6] | activity change, negative = inhibition [7] 7.75% | outcome [8]

O=C(c1ccncc1)N1CCC2(CCCN(c3ccncc3)C2)CC1
-10.7%: max response [7, 14]
-8.67%: max response [7, 15]
inactive: Potency [1] > 11.4 µM | activity change, negative = inhibition [2] -3.65% | activity, negative = inhibition [3] -4.53% | Potency [4] > 46 µM | Potency [5] | Potency [6] | activity change, negative = inhibition [7] 0.736% | outcome [8]

COc1ccc(C(=O)N2CCC3(CCN(Cc4ccccc4)CC3)CC2)cc1
7.94%: max response [7, 15]
inactive: Potency [1] > 11.4 µM | activity change, negative = inhibition [2] -0.685% | activity, negative = inhibition [3] 0.0273% | Potency [4] > 46 µM | Potency [5] | Potency [6] | activity change, negative = inhibition [7] 0.635% | outcome [8]
-0.0682%: max response [7, 14]

O=C(c1cnccn1)N1CCC2(CCN(Cc3ccccc3)CC2)CC1
7.12%: max response [7, 14]
14.3%: max response [7, 15]
inactive: Potency [1] > 11.4 µM | activity change, negative = inhibition [2] 12.5% | activity, negative = inhibition [3] -1.26% | Potency [4] > 46 µM | Potency [5] | Potency [6] | activity change, negative = inhibition [7] 2.37% | outcome [8]

O=C(c1cccc(F)c1)N1CCC2(CCCN(c3ccncc3)C2)CC1
16.5%: max response [7, 15]
inactive: Potency [1] > 11.4 µM | activity change, negative = inhibition [2] 8.58% | activity, negative = inhibition [3] -8.19% | Potency [4] > 46 µM | Potency [5] | Potency [6] | activity change, negative = inhibition [7] 3.69% | outcome [8]
9.25%: max response [7, 14]

COCC(=O)N1CCC2(CC1)CCN(c1ccncc1)CC2
-6.96%: max response [7, 14]
inactive: Potency [1] > 11.4 µM | activity change, negative = inhibition [2] 7.44% | activity, negative = inhibition [3] 16.3% | Potency [4] > 46 µM | Potency [5] | Potency [6] | activity change, negative = inhibition [7] -1.56% | outcome [8]
-10.2%: max response [7, 15]

O=C(c1csnn1)N1CCC2(CCN(Cc3cc(C(F)(F)F)cc(C(F)(F)F)c3)CC2)CC1
11.7%: max response [7, 15]
7.55%: max response [7, 14]
inactive: Potency [1] > 11.4 µM | activity change, negative = inhibition [2] 11.5% | activity, negative = inhibition [3] 4.05% | Potency [4] > 46 µM | Potency [5] | Potency [6] | activity change, negative = inhibition [7] 1.96% | outcome [8]

O=C(c1csnn1)N1CCC2(CCCN(c3ccncc3)C2)CC1
inactive: Potency [1] > 11.4 µM | activity change, negative = inhibition [2] -17.6% | activity, negative = inhibition [3] -10.5% | Potency [4] > 46 µM | Potency [5] | Potency [6] | activity change, negative = inhibition [7] -0.384% | outcome [8]
-0.685%: max response [7, 15]
0.465%: max response [7, 14]

O=C(c1cnccn1)N1CCC2(CC1)CCN(c1ccncc1)CC2
3.08%: max response [7, 14]
8.09%: max response [7, 15]
inactive: Potency [1] > 11.4 µM | activity change, negative = inhibition [2] 15.7% | activity, negative = inhibition [3] 2.83% | Potency [4] > 46 µM | Potency [5] | Potency [6] | activity change, negative = inhibition [7] 2.66% | outcome [8]
